Experimental data taken from the supplement of paper PMC10849652.
Of roughly 8,800 targets only a part is listed; those with a hit were picked by preference. About 0.5% of all pairs of compound and target were hits. Unmarked numbers belong to inactive results.

What was measured:
Test in all cases: log2 fold change, soluble protein after heating vs DMSO (PISA); higher = thermal stabilisation; K562 lysate, 10 uM; active = over 0.2 and 3.5 SD of the protein, either way, in both replicates (recomputed)
[1] = compound: CCCS(=O)(=O)Nc1ccc(F)c(C(=O)c2c[nH]c3ncc(-c4ccc(Cl)cc4)cc23)c1F [vemurafenib]
Method in brief: (§1)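 A 30 min treatment with 10 μM compound was applied to crude K562 extract at 1 mg/mL protein in PBS pH 7.4 with 1 mM MgCl2. Heating for 3 min spanned 48°C-58°C, after which aliquots were pooled, adjusted to 0.5% NP-40 at 4°C and spun at 21,000xg for 90 min. TMTpro 16plex LC-MS/MS of the supernatant, with channel sums equalised, gave values recorded as log-two fold change in thermal stability against solvent controls, from duplicates.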

[2] = compound: CCCS(=O)(=O)Nc1ccc(F)c(C(=O)c2c[nH]c3ncc(Cl)cc23)c1F
Method in brief: as §1

[3] = compound: CCN(CCCOc1ccc2c(Nc3cc(CC(=O)Nc4cccc(F)c4)[nH]n3)ncnc2c1)CCOP(=O)(O)O [barasertib]
Method in brief: as §1

[4] = compound: CC[C@@H]1C(=O)N(C)c2cnc(Nc3ccc(C(=O)NC4CCN(C)CC4)cc3OC)nc2N1C1CCCC1
Method in brief: as §1

[5] = compound: CC[C@@H]1C(=O)N(C)c2cnc(Nc3ccc(C(=O)N[C@H]4CC[C@H](N5CCN(CC6CC6)CC5)CC4)cc3OC)nc2N1C(C)C [volasertib]
Method in brief: as §1

[6] = compound: CCn1c(C(=O)N(C2CC2)C2CC2)cc2c3c(ncn3C)c(Nc3cc(C)n(C)n3)nc21
Method in brief: as §1

[7] = compound: CCn1cc(-c2ccnc3[nH]c(-c4cccc(CN(C)C)c4)cc23)c(-c2ccc(NC(=O)N(C)C)cc2)n1
Method in brief: as §1

[8] = compound: CN1CCC(CNc2ccc3ncc(-c4cccc(OC(F)(F)F)c4)n3n2)CC1
Method in brief: as §1

[9] = compound: CN1CCN(CCOc2cc(OC3CCOCC3)c3c(Nc4c(Cl)ccc5c4OCO5)ncnc3c2)CC1 [saracatinib]
Method in brief: as §1

[10] = compound: CN1CCN(c2nc(C3=C(c4c[nH]c5ccccc45)C(=O)NC3=O)c3ccccc3n2)CC1 [sotrastaurin]
Method in brief: as §1

[11] = compound: CN1CC[C@H](c2c(O)cc(O)c3c(=O)cc(-c4ccccc4Cl)oc23)[C@H](O)C1 [alvocidib]
Method in brief: as §1

[12] = compound: CN1CCc2c(c3ccccc3n2Cc2ccc(C(=O)NO)cc2)C1 [Tubastatin A]
Method in brief: as §1

[13] = compound: CNC(=O)C1=CC=CC=C1NC2=NC(=NC=C2Cl)NC3=C(C=C(C=C3)N4CCOCC4)OC
Method in brief: as §1

[14] = compound: CNC(=O)c1ccc(Nc2ncc(C(F)(F)F)c(NCc3nccnc3N(C)S(C)(=O)=O)n2)cc1 [defactinib]
Method in brief: as §1

[15] = compound: CNc1nc(-c2ccc3c(N)n[nH]c3c2)cc(N2C[C@@H](C(=O)NC3CCCCC3)CC[C@H]2C)n1
Method in brief: as §1

[16] = compound: COC(=O)N[C@@H](C)CNc1nccc(-c2cn(C(C)C)nc2-c2cc(Cl)cc(NS(C)(=O)=O)c2F)n1 [encorafenib]
Method in brief: as §1

[17] = compound: COC(=O)[C@H](CCSC)NC(=O)C1=C(C=C(C=C1)NC[C@H](CS)N)C2=CC=CC=C2
Method in brief: as §1

[18] = compound: COc1cc(Nc2ncc3c(n2)-c2ccc(Cl)cc2C(c2c(F)cccc2OC)=NC3)ccc1C(=O)O [alisertib]
Method in brief: as §1

[19] = compound: COc1cc2nc(-c3cc(F)ccc3O)nc(N[C@@H]3CNC[C@H]3C(C)(C)O)c2cc1OC
Method in brief: as §1

[20] = compound: COc1cc2ncnc(Nc3ccc(F)c(Cl)c3)c2cc1OCCCN1CCOCC1 [gefitinib]
Method in brief: as §1

Chain of UniProt Q9Y5T5 (Q9Y5T5 whole entry, looked up): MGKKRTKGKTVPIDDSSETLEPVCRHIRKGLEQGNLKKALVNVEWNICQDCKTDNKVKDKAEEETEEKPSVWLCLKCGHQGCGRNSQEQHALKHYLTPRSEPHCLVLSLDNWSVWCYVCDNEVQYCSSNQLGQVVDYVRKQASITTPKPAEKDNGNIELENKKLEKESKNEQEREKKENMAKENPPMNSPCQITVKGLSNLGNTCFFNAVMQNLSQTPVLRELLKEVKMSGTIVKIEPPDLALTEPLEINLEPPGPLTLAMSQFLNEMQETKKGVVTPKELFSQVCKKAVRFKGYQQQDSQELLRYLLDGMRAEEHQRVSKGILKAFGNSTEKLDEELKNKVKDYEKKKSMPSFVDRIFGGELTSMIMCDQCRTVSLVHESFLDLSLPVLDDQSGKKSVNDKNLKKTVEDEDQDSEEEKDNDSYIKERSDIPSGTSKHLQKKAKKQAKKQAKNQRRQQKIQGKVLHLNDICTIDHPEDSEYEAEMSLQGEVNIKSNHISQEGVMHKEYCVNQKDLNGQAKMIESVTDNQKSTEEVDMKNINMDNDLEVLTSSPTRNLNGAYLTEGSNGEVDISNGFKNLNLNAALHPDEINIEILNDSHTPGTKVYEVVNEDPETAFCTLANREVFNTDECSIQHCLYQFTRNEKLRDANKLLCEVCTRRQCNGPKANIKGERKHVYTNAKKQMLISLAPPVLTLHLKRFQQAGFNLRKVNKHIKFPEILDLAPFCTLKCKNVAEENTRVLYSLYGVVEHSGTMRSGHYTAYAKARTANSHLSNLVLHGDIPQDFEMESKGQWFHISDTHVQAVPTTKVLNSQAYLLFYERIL
Chain of UniProt O14980 (O14980 whole entry, looked up): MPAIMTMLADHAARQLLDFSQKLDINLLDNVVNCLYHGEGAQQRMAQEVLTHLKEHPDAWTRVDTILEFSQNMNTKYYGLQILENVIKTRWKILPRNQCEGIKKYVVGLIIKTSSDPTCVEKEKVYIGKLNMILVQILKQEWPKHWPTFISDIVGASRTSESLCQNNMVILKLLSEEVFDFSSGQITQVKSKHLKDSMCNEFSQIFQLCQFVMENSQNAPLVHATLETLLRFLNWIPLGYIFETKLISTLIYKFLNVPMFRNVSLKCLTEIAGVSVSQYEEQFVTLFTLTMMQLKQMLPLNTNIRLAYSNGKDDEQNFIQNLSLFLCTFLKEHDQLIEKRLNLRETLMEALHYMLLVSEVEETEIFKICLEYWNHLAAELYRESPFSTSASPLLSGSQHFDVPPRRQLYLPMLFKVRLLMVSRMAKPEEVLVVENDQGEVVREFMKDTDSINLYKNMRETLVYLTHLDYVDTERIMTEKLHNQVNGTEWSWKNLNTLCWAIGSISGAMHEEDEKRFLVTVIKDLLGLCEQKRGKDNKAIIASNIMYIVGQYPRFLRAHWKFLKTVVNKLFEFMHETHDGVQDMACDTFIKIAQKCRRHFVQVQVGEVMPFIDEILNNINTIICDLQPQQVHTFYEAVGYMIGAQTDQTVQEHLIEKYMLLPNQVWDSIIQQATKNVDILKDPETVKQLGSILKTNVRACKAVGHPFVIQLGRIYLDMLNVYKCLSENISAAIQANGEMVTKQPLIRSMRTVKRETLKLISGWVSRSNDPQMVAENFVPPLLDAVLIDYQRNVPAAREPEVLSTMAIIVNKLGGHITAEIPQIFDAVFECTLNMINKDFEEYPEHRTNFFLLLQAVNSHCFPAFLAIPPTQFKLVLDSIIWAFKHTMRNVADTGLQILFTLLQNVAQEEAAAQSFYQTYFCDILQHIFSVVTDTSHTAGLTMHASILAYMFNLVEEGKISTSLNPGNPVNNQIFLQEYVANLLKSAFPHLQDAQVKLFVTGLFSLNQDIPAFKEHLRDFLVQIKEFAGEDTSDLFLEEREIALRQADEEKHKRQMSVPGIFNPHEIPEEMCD
Chain of UniProt Q08AM6 (Q08AM6 whole entry, looked up): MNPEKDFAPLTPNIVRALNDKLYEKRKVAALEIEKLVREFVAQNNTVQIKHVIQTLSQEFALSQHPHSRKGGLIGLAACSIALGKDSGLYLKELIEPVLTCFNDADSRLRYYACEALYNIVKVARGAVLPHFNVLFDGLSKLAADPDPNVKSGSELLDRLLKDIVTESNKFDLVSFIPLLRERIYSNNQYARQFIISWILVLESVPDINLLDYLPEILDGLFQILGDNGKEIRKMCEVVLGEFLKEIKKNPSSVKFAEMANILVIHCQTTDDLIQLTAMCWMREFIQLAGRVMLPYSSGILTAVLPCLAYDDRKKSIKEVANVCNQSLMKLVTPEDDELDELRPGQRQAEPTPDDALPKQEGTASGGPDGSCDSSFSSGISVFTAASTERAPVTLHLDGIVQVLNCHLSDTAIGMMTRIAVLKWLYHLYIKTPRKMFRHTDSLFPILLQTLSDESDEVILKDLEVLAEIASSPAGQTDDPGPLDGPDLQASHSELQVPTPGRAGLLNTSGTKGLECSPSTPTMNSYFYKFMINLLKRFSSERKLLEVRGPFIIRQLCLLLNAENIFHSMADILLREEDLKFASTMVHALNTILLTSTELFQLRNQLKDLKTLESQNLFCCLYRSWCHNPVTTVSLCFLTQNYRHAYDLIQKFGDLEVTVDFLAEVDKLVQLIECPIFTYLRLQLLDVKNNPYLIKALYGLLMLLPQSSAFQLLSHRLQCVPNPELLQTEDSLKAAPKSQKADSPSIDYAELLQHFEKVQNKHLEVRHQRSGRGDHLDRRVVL
Chain of UniProt Q9H6R7 (Q9H6R7 whole entry, looked up): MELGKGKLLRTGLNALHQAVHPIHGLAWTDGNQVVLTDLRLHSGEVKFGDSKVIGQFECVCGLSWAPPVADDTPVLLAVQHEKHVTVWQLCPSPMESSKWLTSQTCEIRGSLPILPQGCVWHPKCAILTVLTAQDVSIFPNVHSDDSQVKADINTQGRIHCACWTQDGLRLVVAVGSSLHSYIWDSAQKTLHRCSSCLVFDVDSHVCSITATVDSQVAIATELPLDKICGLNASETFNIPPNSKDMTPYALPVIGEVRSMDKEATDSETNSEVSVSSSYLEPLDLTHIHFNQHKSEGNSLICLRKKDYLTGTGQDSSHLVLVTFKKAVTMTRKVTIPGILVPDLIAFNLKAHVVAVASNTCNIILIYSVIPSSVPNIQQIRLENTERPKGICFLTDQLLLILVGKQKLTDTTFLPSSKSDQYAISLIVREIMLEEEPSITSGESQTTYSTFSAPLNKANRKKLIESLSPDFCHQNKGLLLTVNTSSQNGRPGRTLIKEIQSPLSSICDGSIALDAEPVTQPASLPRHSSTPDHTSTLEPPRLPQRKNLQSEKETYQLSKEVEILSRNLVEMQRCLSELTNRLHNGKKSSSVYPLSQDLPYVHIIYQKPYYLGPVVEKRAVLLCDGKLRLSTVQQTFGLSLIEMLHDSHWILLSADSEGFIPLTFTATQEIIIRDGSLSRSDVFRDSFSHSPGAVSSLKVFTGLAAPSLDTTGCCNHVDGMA
Chain of UniProt Q86UV5 (Q86UV5 whole entry, looked up): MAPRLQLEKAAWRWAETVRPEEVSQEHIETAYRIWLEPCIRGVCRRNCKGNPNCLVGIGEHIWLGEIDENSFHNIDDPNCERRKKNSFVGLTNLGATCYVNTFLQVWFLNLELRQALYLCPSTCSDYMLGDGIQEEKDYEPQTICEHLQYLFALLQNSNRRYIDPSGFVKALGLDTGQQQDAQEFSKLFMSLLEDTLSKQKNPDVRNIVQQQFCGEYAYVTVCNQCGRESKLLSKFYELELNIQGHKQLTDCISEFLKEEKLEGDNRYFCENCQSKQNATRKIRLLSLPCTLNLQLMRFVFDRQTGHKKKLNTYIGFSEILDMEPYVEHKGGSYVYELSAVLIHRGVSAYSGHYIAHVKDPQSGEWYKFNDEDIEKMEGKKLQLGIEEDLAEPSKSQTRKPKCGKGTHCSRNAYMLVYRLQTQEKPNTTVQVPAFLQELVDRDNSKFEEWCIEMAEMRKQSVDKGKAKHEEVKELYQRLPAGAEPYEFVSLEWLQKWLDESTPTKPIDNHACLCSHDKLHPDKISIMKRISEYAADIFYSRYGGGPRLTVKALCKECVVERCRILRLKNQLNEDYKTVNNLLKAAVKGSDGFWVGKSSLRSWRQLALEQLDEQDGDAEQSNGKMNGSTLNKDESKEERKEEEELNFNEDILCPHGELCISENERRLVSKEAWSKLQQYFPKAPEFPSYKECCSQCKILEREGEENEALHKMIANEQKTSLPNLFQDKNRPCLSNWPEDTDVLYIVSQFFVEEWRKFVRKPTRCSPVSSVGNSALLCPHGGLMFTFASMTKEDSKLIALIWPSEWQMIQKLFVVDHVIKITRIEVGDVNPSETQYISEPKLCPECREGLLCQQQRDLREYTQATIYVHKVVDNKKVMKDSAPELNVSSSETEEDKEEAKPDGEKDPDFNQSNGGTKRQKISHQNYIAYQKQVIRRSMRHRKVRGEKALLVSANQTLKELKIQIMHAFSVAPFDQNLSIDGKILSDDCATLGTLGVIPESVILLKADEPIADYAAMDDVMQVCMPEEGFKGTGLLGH
Chain of UniProt Q9UBK9 (Q9UBK9 whole entry, looked up): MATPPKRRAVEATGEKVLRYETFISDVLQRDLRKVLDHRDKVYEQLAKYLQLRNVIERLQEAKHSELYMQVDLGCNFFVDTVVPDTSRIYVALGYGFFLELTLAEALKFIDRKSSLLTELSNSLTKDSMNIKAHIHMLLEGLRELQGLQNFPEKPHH

Target	log2 fold change [1]	log2 fold change [2]	log2 fold change [3]	log2 fold change [4]	log2 fold change [5]	log2 fold change [6]	log2 fold change [7]	log2 fold change [8]	log2 fold change [9]	log2 fold change [10]	log2 fold change [11]	log2 fold change [12]	log2 fold change [13]	log2 fold change [14]	log2 fold change [15]	log2 fold change [16]	log2 fold change [17]	log2 fold change [18]	log2 fold change [19]	log2 fold change [20]
USP16 (UniProt Q9Y5T5)	0.038	0.005	0.016	-0.009	-0.011	0.01	0.039	-0.045	0.054	0.013	0.004	-0.118	-0.011	0.035	0.008	0.059	0.081	-0.011	-0.003	-0.013
WDCP (UniProt Q9H6R7)	-0.004	0.033	0.032	0.031	-0.019	-0.04	0.003	0.01	-0.011	0.039	0.019	-0.138	0.025	0.005	0.032	0.024	-0.019	0.01	0.062	-0.017
USP48 (UniProt Q86UV5)	0.043	0.074	-0.024	0.047	-0.102	-0.057	-0.821 (active)	0.146	-0.021	-0.12	-0.193	-0.069	0.123	0.024	0.054	-0.016	0.018	-0.015	0.09	-0.069
VAC14 (UniProt Q08AM6)	-0.002	0.008	0.021	-0.021	-0.02	0.013	-0.032	0.007	0.007	0	0	-0.036	0.022	0.007	0.005	0.04	-0.051	0.008	0.006	0.003
XPO1 (UniProt O14980)	0.015	0.005	0.023	-0.055	-0.026	0.013	-0.05	0.019	0.033	0.022	0.005	-0.096	-0.011	0.016	-0.013	0.034	-0.101	0.013	0.023	-0.007
UXT isoform 2 (UniProt Q9UBK9)	-0.023	0	0.056	0.321 (active)	-0.004	-0.088	-0.05	0.032	0.053	0.001	-0.038	0.081	0.015	0.069	0.574 (active)	-0.081	0.025	-0.041	0.038	0.04
VPS11 (UniProt Q9H270)	-0.002	0.034	0.013	-0.033	-0.038	0.015	-0.051	-0.007	0.039	0.019	0.039	-0.113	0.023	0.022	-0.026	0.016	-0.096	0.002	0.019	-0.007
USP10 isoform 2 (UniProt Q14694)	0.021	0.013	0.002	-0.005	-0.039	0.013	-0.079	0	0.005	0.008	0.006	-0.118	0.015	0.017	0.021	0.019	0.04	0.012	-0.009	-0.018
